# In the supplement of paper PMC3334620:
# Whole data set: some 33,000 sequences, median “E-score (-0.5 to 0.5)” near -0.043, cut for the highest 2% near 0.37. The list comes from a sample in which the highest values are over-represented; it also holds similar and randomly drawn sequences.
# Target: T1, Upc2 (UniProt Q12151)
# T1 sequence: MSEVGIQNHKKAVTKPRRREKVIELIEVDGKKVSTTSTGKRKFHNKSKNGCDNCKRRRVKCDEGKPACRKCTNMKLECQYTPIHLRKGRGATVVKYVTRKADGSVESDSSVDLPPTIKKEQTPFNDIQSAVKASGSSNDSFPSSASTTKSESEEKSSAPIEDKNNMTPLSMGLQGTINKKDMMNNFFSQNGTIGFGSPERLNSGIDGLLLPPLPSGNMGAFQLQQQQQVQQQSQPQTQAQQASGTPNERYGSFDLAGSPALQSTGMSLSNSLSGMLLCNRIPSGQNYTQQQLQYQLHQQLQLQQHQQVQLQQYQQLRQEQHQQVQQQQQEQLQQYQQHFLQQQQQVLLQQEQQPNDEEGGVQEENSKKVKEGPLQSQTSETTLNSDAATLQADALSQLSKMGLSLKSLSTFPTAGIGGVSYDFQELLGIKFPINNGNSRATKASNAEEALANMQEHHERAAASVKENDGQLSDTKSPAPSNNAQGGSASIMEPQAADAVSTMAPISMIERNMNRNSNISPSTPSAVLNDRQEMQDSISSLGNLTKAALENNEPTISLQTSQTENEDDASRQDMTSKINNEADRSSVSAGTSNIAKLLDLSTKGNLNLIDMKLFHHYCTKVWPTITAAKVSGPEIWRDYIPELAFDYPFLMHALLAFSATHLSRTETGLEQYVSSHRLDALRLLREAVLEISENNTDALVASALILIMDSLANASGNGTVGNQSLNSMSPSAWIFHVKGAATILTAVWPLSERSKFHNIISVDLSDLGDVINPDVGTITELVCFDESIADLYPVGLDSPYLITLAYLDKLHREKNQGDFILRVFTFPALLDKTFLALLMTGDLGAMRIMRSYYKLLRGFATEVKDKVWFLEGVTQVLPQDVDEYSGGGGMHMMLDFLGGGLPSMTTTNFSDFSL
# Test: PBM E-score (8-mer binding enrichment) (E-score (-0.5 to 0.5)); higher = stronger / more preferred TF binding
# Details: protein concentration: 200 nM; construct: GST-full length
# Method in brief: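 Detection of bound protein used fluorescent anti-GST, with scans normalised by masliner. The proteins were GST-tagged yeast transcription factors applied at about 100-200 nM to universal all-10-mer Agilent arrays made double-stranded by primer extension. Each ungapped eight-base word, pooled with its reverse complement, was scored with an E-score from the Universal PBM Analysis Suite.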
row,Sequence,PBM E-score
1,GGTACGAA,0.459
2,ACAGATTA,-0.111
3,ACAATGAT,-0.102
4,AGCGACGA,0.185
5,CGTTAAAA,0.364
6,AGCGAGCT,0.225
7,ATTGGTTA,-0.0342
8,ATCGTACA,0.468
9,CCAATCGG,-0.174
10,GAGTAGGC,-0.18
11,AGCAGAAG,-0.255
12,AACTGTGT,-0.137
13,ATTACGAC,0.348
14,AACTCCAC,0.00868
15,ATCGACGA,-0.0697
16,ATAGATTC,-0.12
17,GGGACGAC,-0.244
18,ACGTCGTC,0.206
19,CAGATACG,0.375
20,CGTTTAGA,0.466
21,CCGCTTCA,-0.0583
22,GACGTAAA,0.228
23,GATACGTA,0.254
24,ACATACGG,0.354
25,CCCGCCAA,0.00973
26,ATAGATCC,-0.0535

row,Sequence,PBM E-score
1,ACGCAGTG,0.0743
2,AGTCCTCA,-0.296
3,CGTACGGC,0.381
4,GCTTCACA,-0.124
5,CTTAACGA,0.464
6,CCAATAGC,-0.22
7,GGTCCACA,-0.166
8,CTCGTAAG,0.43
9,AAAGAATA,0.091
10,GGCCGTAC,0.389
11,AAGAAGGC,-0.216
12,TATACGGA,0.47
13,GGCGTAAA,0.279
14,GCTCTTAA,0.108
15,TCAGTCCA,-0.272
16,CGTTCAGA,0.372
17,CCGTAAGA,0.21
18,GCGTTTCC,0.0493
19,CTTCGATC,0.0841
20,CGCATAGA,0.158
21,GAGGTCGC,-0.042
22,CACTAGCC,-0.0426
23,TCCGTAGA,-0.0263
24,AACGCTAG,-0.089
25,CCCGTAGC,0.0891
26,AAATACGC,0.212

row,Sequence,PBM E-score
1,ACGAGGAG,0.306
2,CGCGTAAA,0.354
3,GACCCCAA,-0.0347
4,CGTACGCA,0.345
5,GATACGCA,0.276
6,CGGCATAG,-0.0559
7,GCGAAAAA,0.148
8,AAGGTTCA,-0.145
9,CGCGACCA,0.116
10,ACCTAAGA,0.0242
11,ATCGTAAC,0.372
12,ATAATTGC,-0.037
13,GTATAAAA,0.348
14,GGCAGTTA,-0.21
15,CGCATACC,0.212
16,CCAAGAAG,-0.227
17,CCGAGCTC,0.197
18,CCGCCCAG,-0.0999
19,CCGAGATC,0.018
20,AGCAAGGA,-0.0783
21,CGCCTTAG,-0.169
22,AAGCTGGT,-0.0392
23,AAGGACGT,0.0675
24,ACGAAACC,0.267
25,GAAGTACC,0.114
26,AAGTACGC,0.115

row,Sequence,PBM E-score
1,CGCGTTCA,0.242
2,CGATACGA,0.464
3,CGAACGGA,0.223
4,CTTCGTGC,-0.0549
5,CCGTCGCG,0.132
6,CTTAGGCA,-0.361
7,TCAGAAAA,-0.153
8,GTAATGAC,0.109
9,AGCGCTTG,-0.188
10,GCACCGAA,0.0996
11,AACGTATA,0.443
12,CTACAATC,0.0566
13,CCTTATAA,0.0883
14,CCCCATAC,0.174
15,ATTTGCTG,0.0559
16,GCGACGCA,0.108
17,CGCGTATC,0.253
18,AGCGCAAC,0.149
19,ACTACGAT,0.16
20,ATGTTTAA,0.067
21,AACGAGAT,0.417
22,CTTACGCC,0.0225
23,ATTATAAC,-0.061
24,ATCCCGTG,0.0975
25,ACGACGCA,0.389
26,GATCGTAC,0.442

row,Sequence,PBM E-score
1,CCTTGGAC,-0.0581
2,CCGAGCCA,-0.0165
3,CTGGGTAA,-0.00044
4,GCAAGGAC,-0.135
5,TCGTAGCA,0.39
6,ATACGGTG,0.408
7,AGGAGCCT,-0.12
8,TGAAAAAA,0.0284
9,ACCATACA,-0.0345
10,GACGACGA,-0.00938
11,ACGTTTAC,0.369
12,AATTTGTC,0.0333
13,ACGTCGTG,0.0636
14,AACGATAG,0.404
15,AATGACCC,-0.157
16,CATCATTA,-0.0416
17,AGTTAGCA,-0.0102
18,AGTCGAGC,-0.152
19,CGACGAGC,0.0758
20,AACGTACC,0.256
21,ACACACTC,-0.042
22,ATCGGTTA,0.333
23,ACGTCGTA,0.458
24,ATGGTATC,0.15
25,AACCTAAC,-0.0536
26,CCTGTACG,0.436

row,Sequence,PBM E-score
1,CGTATATC,0.454
2,ATGTCTCA,-0.192
3,GGTATAAC,0.135
4,CCGTTTAC,0.451
5,AGAATAGA,-0.17
6,TACGACGA,0.465
7,ATCGTATG,0.455
8,GTGGGGCA,-0.058
9,GGCGTAGA,0.048
10,CACGTAAC,0.039
11,GTGTCCTA,-0.0178
12,ACGACGCT,0.361
13,CATGCTAA,-0.2
14,AGTATGTA,0.0299
15,CACGAAAA,0.134
16,CGTTCGAA,0.221
17,TAATACGA,0.429
18,CTTCGTCA,-0.0302
19,AGTTCCGC,0.0626
20,ACAATCCA,-0.0823
21,CTCGTAAA,0.482
22,CTCCACCA,-0.177
23,ACTCTTAG,-0.149
24,GGCCATGA,-0.134
25,GACGAGGA,-0.00176
26,CACGTAGC,-0.0699

row,Sequence,PBM E-score
1,CACGAGTC,0.00415
2,AGTCGTGC,-0.127
3,AGGTACGG,0.354
4,ACCTATCA,-0.11
5,GTACGCGA,0.347
6,CTGGCGAA,-0.174
7,AACGAGGG,0.43
8,ACGAGTAA,0.348
9,TCGTTCCA,0.46
10,ATACGTAT,0.372
11,CGCTAGAC,-0.0752
12,ACGAGCGT,0.386
13,CTGAAGAA,-0.299
14,AACGATTG,0.391
15,AGGTACGC,0.163
16,AAGGCACC,-0.24
17,GGACGTAC,0.138
18,GGACGAAC,0.0508
19,TCGTATCA,0.463
20,CACGTACC,0.188
21,GGCAGAGA,-0.14
22,CTACGGCA,0.0153
23,CCTGTAAA,-0.0269
24,ATCGTAGA,0.337
25,GAAACGAA,0.41
26,CGACTTTC,0.0358

row,Sequence,PBM E-score
1,CGATATCG,0.244
2,ACAAAGGA,-0.0862
3,CTTGCAGA,-0.17
4,CATATTCA,-0.0449
5,CCGGGGAA,-0.23
6,GAGGTCAA,-0.0747
7,CATCTAGA,0.0683
8,ACGAGGAC,0.384
9,CAGTGCTA,-0.0362
10,CTGTTAGC,-0.142
11,CGATCGTC,0.128
12,AATGGAGA,-0.179
13,CATTCGCA,0.0275
14,GACGACTC,-0.052
15,ACGATACG,0.391
16,AAAGAGTT,-0.235
17,CACGTACG,0.346
18,AACGAAAT,0.398
19,ACTTGTCA,-0.235
20,CAGTAACA,-0.0459
21,AGAGGGTG,-0.171
22,CGTAAAAC,0.389
23,AAAACGAG,0.316
24,AAACTTTA,-0.0184
25,CCTTGCGA,-0.195
26,GCACCGTA,0.371

row,Sequence,PBM E-score
1,TTAACGAA,0.448
2,TGAACGAA,0.458
3,AGACTGCG,-0.17
4,ACCGTCGA,-0.191
5,AATACGCC,0.00457
6,CACACACC,0.0034
7,AACGATCA,0.379
8,GTTAGCCA,-0.0759
9,CGTGCATA,-0.0557
10,CGTAAACC,0.364
11,GAAAACGA,0.263
12,ATTCGTAA,0.399
13,CCCGAGCC,-0.0326
14,CGTACGGA,0.382
15,AGTACGCG,0.189
16,AACGATTC,0.393
17,CCTACGAG,0.341
18,CTTAACGC,0.17
19,GACTCGTA,0.436
20,GGTATGCA,-0.00862
